AmpC nodet inh – inhibitors of E. coli AmpC beta-lactamase without detergent; P00811; AmpC nitrocefin hydrolysis, absorbance 480 nm, no detergent; Potency, µM (top dose mostly 28.7 µM), inactives show at the top dose activity change, negative = inhibition; 71,000 compounds, 1.8% hits; AID 585; further: % of control where 0% means no effect
Target sequence (P00811 whole entry, looked up): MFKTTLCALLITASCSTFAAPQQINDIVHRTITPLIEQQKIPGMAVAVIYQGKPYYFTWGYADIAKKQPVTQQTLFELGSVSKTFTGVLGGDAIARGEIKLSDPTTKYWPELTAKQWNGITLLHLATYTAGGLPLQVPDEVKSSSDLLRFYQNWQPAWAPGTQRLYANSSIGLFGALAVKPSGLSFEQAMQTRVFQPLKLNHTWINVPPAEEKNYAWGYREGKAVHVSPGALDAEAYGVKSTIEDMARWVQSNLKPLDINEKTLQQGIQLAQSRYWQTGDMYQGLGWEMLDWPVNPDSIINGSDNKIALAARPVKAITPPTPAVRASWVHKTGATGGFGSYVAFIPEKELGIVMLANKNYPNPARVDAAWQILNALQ
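AmpC in 20 mM phosphate buffer pH 7.0 was preincubated 15 min at room temperature with compounds. Nitrocefin (800 uM stock) was then added and hydrolysis followed at 480 nm every 20 s for 4 min.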
Prx2 Sm inh – inhibitors of Schistosoma mansoni peroxiredoxin 2; S. mansoni Prx2 activity coupled to TGR/GSH (TGR is thioredoxin glutathione reductase), NADPH fluorescence loss, qHTS; Potency, µM; 65,000 compounds, 0.07% hits
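Purified S. mansoni TGR and Prx2 in pH 7.4 phosphate buffer with EDTA and Tween-20 were preincubated with compounds for 15 min. Further NADPH/GSH was added, then a 2.5 mM H2O2 aliquot initiated turnover, followed kinetically by NADPH fluorescence.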
LT uptake inh – anthrax lethal toxin internalization inhibition | Cells, anthrax lethal toxin internalization, FRET ratio (460/530) | Potency, µM (doses to about 40 µM), without a hit: at the top dose activity change, negative = inhibition, actives largely listed as inhibitors | 70,000 compounds, 0.67% hits | AID 912; further: on the % scale 0 is the no-effect control and ±100 the full control effect; nearly all actives have a fitted effect of over 50% in size
AmpC det inh – AmpC beta-lactamase inhibition, detergent assay | 71,000 compounds, 0.09% hits | purified AmpC, nitrocefin hydrolysis with detergent | Potency, µM (series often up to 28.7 µM), for the others: at the top dose activity change, negative = inhibition; active means well fitted curve in the direction sought with a large enough effect; inconclusive means small, poorly fitted or top-dose-only effect; further: on the % scale 0 is the no-effect control and ±100 the full control effect
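E. coli AmpC (5.3 nM) in 20 mM phosphate pH 7.0 with 0.01% Triton X-100, preincubated 15 min RT with compound; nitrocefin (2 uL of 800 uM stock) hydrolysis followed by 480 nm absorbance every 20 s over 4 min.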
* = called active by the depositor; ? = inconclusive; nt = no result shown; [ ] = dose if it differs, or a comment. Hits are enriched below; roughly 2.4% of the tested compounds scored in any of these assays. Unless noted, the call rests on the fitted dose curve. Potency means the concentration at half of the fitted maximal effect.

SMILES | AmpC nodet inh | Prx2 Sm inh | LT uptake inh | AmpC det inh
CCOC(=O)CC(SP(=S)(OC)OC)C(=O)OCC (stereo not drawn) | ? | nt | ? | 6.31µM*
C=C(C)CN(CC#N)CC(=C)C | 15.3%[5.75 µM] | >57 | -11.3%[8 µM] | -2.7%[5.75 µM]
Cc1ccc(S(=O)(=O)C2(C(=O)Nc3ccc(F)cc3)CC2)cc1 | -7.1% | >57 | -7.4% | 11.1%
CC1CCN(CC[C@@H]2CCCN2S(=O)(=O)c2cccc(O)c2)CC1 | -1.1% | >25.6 | 8.9% | -1.3%
COc1ccc(N2C(=O)CC(Sc3ncn[nH]3)C2=O)c(OC)c1 (stereo not drawn) | 78.6% | nt | 12.6µM* | -1.5%
C[C@@H]1[C@H]2CC[C@@H]3[C@@H]4CC=C5C[C@@H](N(C)C)CC[C@]5(C)[C@@H]4CC[C@@]32CN1C | 12.7%[12.8 µM] | >57 | 3.98µM* | -1.3%[12.8 µM]
CC(C)CCOc1cccc(C2c3c(oc4ccccc4c3=O)C(=O)N2CCCN2CCOCC2)c1 (stereo not drawn) | 114.9% | >57 | -19.7% | 14.5%
Cc1cc(-n2c(SCC(=O)NCc3cccs3)nc3n[nH]c(C)c3c2=N)ccc1Cl | 41.9% | >57 | 10µM* | -2.9%
COc1ccc(S(=O)(=O)Cc2ccc(C(=O)N3CCN(c4ccccn4)CC3)o2)cc1 | 3.98µM*[single pt active] | >57 | -13.7% | 10.9%
CN(C)CCN(Cc1ccccc1)S(=O)(=O)c1cccc2cccnc12 | 14.9% | >57 | -3.8% | 14.9%
COc1ccc(-c2noc(-c3cc(Cl)ccc3Cl)n2)cc1OC | 19.0% | >57 | -14.4% | 0.5%
CCCCN(CC)CCNc1c(N2CCN(C(=O)OCC)CC2)c(=O)c1=O | -5.9% | >57 | 5.3% | -6.1%
CCCc1cc(C(=O)Nc2sc3c(c2C#N)CCC3)no1 | 3.98µM*[single pt active] | >57 | ? | 9.8%
C/C=C\C1=C(CO)C(=O)[C@@H]2OC2C1=O (stereo partly drawn) | nt | nt | -0.4%[1.6 µM] | nt
COc1ccc(N(C)C(=O)c2ccc3snnc3c2)cc1 | 3.98µM*[single pt active] | >57 | -4.1% | 11.1%
O=C(Nc1cccc(Cl)c1)c1ccc2c(=O)n3c(nc2c1)CCCCC3 | 16.2% | >57 | 12.6µM* | -4.4%
COc1ccc2nc(NCN3C(=O)c4ccccc4C3=O)sc2c1 | 7.4%[5.75 µM] | >57 | ? | -1.7%[5.75 µM]
Cc1c2ccncc2c(C)c2c1[nH]c1ccccc12 | 1.3%[12.8 µM] | >57 | 5.01µM* | -4.3%[12.8 µM]
COc1cccc(-c2nn(C)c3sc(C(=O)N4CCOCC4)cc23)c1 | 136.0% | >57 | 18.6% | 1.0%
N#Cc1cn(-c2ccccc2)nc1-c1ccccc1 | -13.1% | >57 | -6.3% | 2.2%
Cc1ccnc(NC2c3ccccc3C(=O)N2Cc2ccccc2Cl)c1 (stereo not drawn) | 3.98µM*[single pt active] | >57 | -5.8% | 12.5%
O=C(O)c1ccc(C(=O)c2ccccc2)c(C(=O)O)c1 | 12.0%[5.75 µM] | >57 | 13.5%[8 µM] | -3.3%[5.75 µM]
C=CCn1c2ccccc2c2nnc(SCN3C(=O)c4ccccc4C3=O)nc21 | 15.8% | >57 | -15.7% | 2.7%
O=C(Nc1ccccc1)N1CCN(Cc2ccc3c(c2)OCO3)CC1 | 3.98µM*[single pt active] | >57 | 6.8% | 12.6%
N[C@H](Cc1cccc(-c2ccccc2CP(=O)(O)O)c1)C(=O)O | 4.2% | >57 | 3.8% | -2.3%
SMILES | AmpC nodet inh | Prx2 Sm inh | LT uptake inh | AmpC det inh
COc1ccccc1NC(=O)Cn1nnc(-c2ccccc2NC(=O)c2ccco2)n1 | -21.1% | >57 | -4.8% | 4.0%
O=S(O)O.O=S(O)O.[Co].[NH2-].[NH2-].[NH2-].[NH2-] | 14.2%[5.75 µM] | >57 | -1.1%[8 µM] | -3.7%[5.75 µM]
CCc1ccccc1N1CSC2=C(C#N)C(c3ccccc3F)CC(=O)N2C1 (stereo not drawn) | 12.6µM*[single pt active] | nt | -1.3% | 1.9%
CN(C)c1nc(N2CCCCC2)nc(N2CCCCC2)n1 | 3.98µM*[single pt active] | >57 | -17.9% | 14.3%
CCCNC(=O)CS(=O)Cc1nc(-c2cccc(OC)c2)oc1C (stereo not drawn) | 3.98µM*[single pt active] | >57 | 4.4% | 10.4%
Clc1ccccc1C(Nc1cnccn1)Nc1cnccn1 | -9.8%[5.75 µM] | >57 | 6.9%[8 µM] | -0.9%[5.75 µM]
C[C@H](c1ccccc1)N1CCN([C@@H](C)c2ccccc2)CC1 | 7.6%[5.75 µM] | >57 | -3.8%[8 µM] | -0.2%[5.75 µM]
O=C(CSc1nc2ccccc2c(=O)[nH]1)N1CCCCC1 | 3.98µM*[single pt active] | >57 | 2.2% | 8.4%
COc1ccccc1OC[C@H](O)CN1CCN(CC(=O)Nc2c(C)cccc2C)CC1 | 41.8% | >57 | -7.3% | -1.7%
CN1C[C@@H](CNC(=O)OCc2ccccc2)C[C@H]2c3cccc4c3c(cn4C)C[C@@H]21 | 73.3% | >57 | ? | -0.9%
Cc1cccc(NS(=O)(=O)c2ccc(C)c(C(=O)OCC(=O)Nc3cc(C)on3)c2)c1 | 10µM* | >57 | ? | -5.6%
Cc1ccc(S(=O)(=O)Cc2ccc(C(=O)N3CCCC3)o2)cc1 | 3.98µM*[single pt active] | >57 | -5.1% | 11.8%
O=C(CCCn1c(=O)c2sccc2n(Cc2cc(=O)n3ccccc3n2)c1=O)NCc1ccco1 | 3.98µM*[single pt active] | >57 | -5.0% | 17.9%
O=C(CSc1nnc2c(n1)[nH]c1ccc(F)cc12)OCc1ccccc1 | 10µM* | >57 | -6.5% | 6.9%
N#C/C(C(=O)c1ccccc1)=C1/SC=C(N)N1c1ccccc1 | 12.6µM* | >57 | -29.2% | 11.0%
CCOC(=O)N1CCC(NC(=O)c2ccc(CS(=O)(=O)c3ccc(OC)cc3)o2)CC1 | 3.98µM*[single pt active] | >57 | 6.6% | 13.2%
O=C(CSc1nnc(-c2ccccc2F)o1)OCc1ccccc1 | 9.5% | >57 | 2.7% | 11.6%
CN(c1ccccc1)S(=O)(=O)c1ccc(C(=O)Nc2nnc(-c3ccc(F)cc3)o2)cc1 | 10µM* | >57 | 0.0% | -7.6%
COc1ccc(S(=O)(=O)N(CCCN2CCCC2=O)Cc2cc3c(C)cc(C)cc3[nH]c2=O)cc1 | 177.5% | 20.4* | 3.6% | 1.3%
O=C(NCCN1C(=O)C2C3C=CC(C3)C2C1=O)Nc1ccccc1 (stereo not drawn) | 3.98µM*[single pt active] | >57 | -2.5% | 14.0%
CC1CCN(S(=O)(=O)c2ccc(NC(=O)Cn3nnc(-c4ccccc4)n3)cc2)CC1 | -12.8% | >57 | ? | -6.1%
CS(=O)(=O)N1CCC[C@@]2(CCN(c3ccccn3)C2)C1 | 15.0% | >57 | ? | 0.9%
CCN(CC)S(=O)(=O)c1ccc(C(=O)OCCN2C(=O)CCC2=O)cc1 | 3.98µM*[single pt active] | >57 | 3.2% | 11.1%
CN1CCN(C(=O)C(Cc2ccccc2)NS(=O)(=O)c2ccc3c(c2)CCC(=O)N3)CC1 (stereo not drawn) | 3.98µM*[single pt active] | >57 | 3.3% | 7.0%
BrCC(Br)C1CCC(Br)C(Br)C1 (stereo not drawn) | -22.0% | nt | 15.8µM* | 9.3%

From PubChem
